Experimental data from PubChem BioAssay.
Calls of active or inactive are those of the source.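 The calls were made as follows: active = fluorescence ratio normalized to control raised more than 50% in primary screen plus both repeat runs; inactive = the rest.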

Test system: TRPC4 beta (transient receptor potential cation channel C4), mouse
Assay: activators of mouse TRPC4 channel, confirmation, cell-based, Fluo4 calcium, HEK293 TRPC4beta/mu-opioid, duplicates, 10 µM (AID 2426);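 as to activation: percent rise of integrated ratio over buffer wells lacking compound which define 0%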
Settings: Fluo4 calcium fluorescence, at 10 µM; hits give high values

**Q.** For O=C(NC(=S)NNC(=O)[C@H]1C[C@@H]1c1ccccc1)c1cccc(F)c1, which activation is on record?
**A.** 213% (active)

**Q.** Which activation does the source give for NCCCn1c(C(=O)c2cc(Cl)c(N)c(Cl)c2)c2ccccc2[n+]1[O-] here?
**A.** 179% (active)

**Q.** For COC(=O)c1ccccc1N=Nc1c(N)[nH][nH]c1=O, which activation is on record?
**A.** 87% (active)

**Q.** For O=C(CNS(=O)(=O)c1ccc2ccccc2c1)NCCc1ccccn1, which activation is on record?
**A.** 110% (active)

**Q.** CC(c1cccnc1)N(CCN(C)C)C(=O)Nc1ccc(Cl)c(Cl)c1 (centres undefined) was tested. Which outcome did it give?
**A.** inactive

**Q.** Which outcome does the source give for Cc1ccc(C(=O)NC(=S)NNC(=O)c2ccccc2)cc1 here?
**A.** inactive

**Q.** With C=CCn1c(CCNC(=O)c2ccco2)nc2ccccc21 as the compound, how does the activation read?
**A.** 165% (active)

**Q.** CCOC(=O)[C@@H]1CCNC[C@@H]1c1ccccc1 was tested. Which activation did it give?
**A.** 217% (active)

**Q.** How did the activation turn out when Cc1sc2nc(CSc3ccccc3)nc(NCCN(C)C)c2c1C was run?
**A.** 173% (active)

**Q.** O=C(NCCc1cccc(Cl)c1)c1ccc(OC2CCN(Cc3ccccn3)CC2)cc1 was tested. Which activation did it give?
**A.** 69% (active)

**Q.** How did the activation turn out when CCOC(=O)C1(CCCc2ccccc2)CCN(Cc2cn(CC)nc2C)CC1 was run?
**A.** 153% (active)

**Q.** How did the activation turn out when CCCN(CCC)CCCNC(=O)C1CCN(S(=O)(=O)c2cccc3nsnc23)CC1 was run?
**A.** 145% (active)

**Q.** Which outcome does the source give for CCN1C(=O)c2cccc3c(S(=O)(=O)Nc4ccccc4OC)ccc1c23 here?
**A.** inactive

**Q.** With CCCN(CCC)CCCNC(=O)C1CCC(CNS(=O)(=O)c2cccc3nsnc23)CC1 (centres undefined) as the compound, how does the activation read?
**A.** 83% (active)

**Q.** For CCN1CCN(c2ccc(S(=O)(=O)N3CCCCC3)cc2NC(=O)C(C)Oc2ccc(F)cc2)CC1 (centres undefined), which activation is on record?
**A.** 185% (active)

**Q.** For O=C(Nc1nnc(-c2ccccc2Cl)o1)c1nc2ccccc2s1, which activation is on record?
**A.** 143% (active)

**Q.** How did the activation turn out when COc1ccc(-c2nn(-c3ccccc3)cc2CNCc2cccnc2)c(F)c1 was run?
**A.** 224% (active)

**Q.** How did the activation turn out when Cc1ccc2oc(=O)c3cnn(CC(=O)NC4CCN(Cc5ccccc5)CC4)c3c2c1 was run?
**A.** 68% (active)

**Q.** For CCCCC(=O)NNC(=S)NC(=O)c1ccc(C)cc1, which activation is on record?
**A.** 240% (active)

**Q.** For COc1cc(/C=C/C(=O)c2ccc3c(c2)OCO3)cc(Cl)c1O, which activation is on record?
**A.** 113% (active)

**Q.** With CN(C)C(CNC(=O)C1CC(=O)N(Cc2ccccc2)C1)c1ccccc1 (centres undefined) as the compound, how does the activation read?
**A.** 90% (active)

**Q.** How did the activation turn out when Cc1ccccc1OCC(=O)NNC(=S)NC(=O)c1ccco1 was run?
**A.** 103% (active)

**Q.** Which activation does the source give for O=C(CCc1ccccc1)NNC(=S)NC(=O)c1ccc(Cl)cc1 here?
**A.** 170% (active)

**Q.** Which activation does the source give for CN(CCOc1ccc(Cl)cc1)CC(O)c1ccccc1 (centres undefined) here?
**A.** 76% (active)

**Q.** Cc1onc(-c2ccccc2)c1C(=O)NC(=S)NNC(=O)c1ccco1 was tested. Which activation did it give?
**A.** 142% (active)

**Q.** CC(NCCC1(Cc2ccccc2Cl)CCOC(C)(C)C1)c1cccs1 (centres undefined) was tested. Which activation did it give?
**A.** 89% (active)

**Q.** CN(C)C(CNC(=S)Nc1ccc(F)cc1)c1cccnc1 (centres undefined) was tested. Which activation did it give?
**A.** 95% (active)

**Q.** With O=C(COc1ccccc1)NNC(=S)NC(=O)c1ccc(Cl)cc1Cl as the compound, how does the activation read?
**A.** 63% (active)

**Q.** CCN1CCN(c2c(S(=O)(=O)c3ccc(C)c(C)c3)cnc3ccc(F)cc23)CC1 was tested. Which activation did it give?
**A.** 106% (active)

**Q.** How did the activation turn out when COc1ccc(C(CNC(=O)c2cccc(NS(=O)(=O)c3ccc(C)c(F)c3)c2)N(C)C)cc1 (centres undefined) was run?
**A.** 135% (active)

**Q.** How did the activation turn out when CCOC(=O)C1(CCOc2ccccc2)CCN(Cc2cnc(C)s2)CC1 was run?
**A.** 66% (active)

**Q.** For COc1ccc(/C=C/CN2CCCC(C(=O)c3ccc(OC)c(F)c3)C2)cc1 (centres undefined), which outcome is on record?
**A.** inactive

**Q.** How did the activation turn out when O=S(=O)(c1ccc(Cl)cc1)N1CCN2CCCC2C1 (centres undefined) was run?
**A.** 103% (active)

**Q.** How did the activation turn out when OC(CNC1CCCc2ccccc21)COc1ccc2ccccc2c1 (centres undefined) was run?
**A.** 158% (active)

**Q.** For Cc1ccc2[nH]c3c(=O)n(CCc4cnc[nH]4)cnc3c2c1, which activation is on record?
**A.** 126% (active)

**Q.** With Cc1ccn2cc(CCNC(=O)C3CC=CCC3C(=O)O)nc2c1 (centres undefined) as the compound, how does the activation read?
**A.** 135% (active)

**Q.** CCOC(=O)C1(CCOc2ccccc2)CCN(Cc2ccc(OC)c(O)c2)CC1 was tested. Which activation did it give?
**A.** 207% (active)

**Q.** Cc1cc(OCCCn2ccnc2)cc(C)c1Cl was tested. Which activation did it give?
**A.** 67% (active)

**Q.** For CCn1cc(CN2CCCC(C(=O)Nc3ccc(-c4nc5ccccc5[nH]4)cc3)C2)c(C)n1 (centres undefined), which activation is on record?
**A.** 169% (active)
